{"source": "the supplement of paper PMC13380429"}
{"test_system": "Vero E6 infected with SARS-CoV-2", "assay": "morphology score (similarity to uninfected cells); higher = more like uninfected cells", "details": "24 h"}
{"smiles": "O=C(Cc1ccc(-c2ccccc2)cc1)Nc1ccccn1", "note": "[difenpiramide] (10 µM)", "morphology score": 0.431}
{"smiles": "CCOC(=O)Nc1ccc2c(c1)N(C(=O)CCN1CCOCC1)c1ccccc1S2", "note": "[moracizine] (10 µM)", "morphology score": 0.154}
{"smiles": "Cc1ccc(C)c(Oc2ccncc2C(=O)N2CCN(C3CC3)c3ccccc32)c1", "note": "(10 µM)", "morphology score": 0.133}
{"smiles": "C#CCN(C)[C@H](C)Cc1ccccc1", "note": "[selegiline] (10 µM)", "morphology score": 0.0406}
{"smiles": "C[C@@H]1CN(Cc2ccc(F)cc2)[C@@H](C)CN1C(=O)c1cc2c(C(=O)C(=O)N(C)C)cn(C)c2cc1Cl", "note": "[talmapimod] (10 µM)", "morphology score": 0.103}
{"smiles": "CCC1(c2ccccc2)C(=O)N(COC)C(=O)N(COC)C1=O", "note": "[eterobarb] (10 µM)", "morphology score": -0.0955}
{"smiles": "CCOc1ccc(-c2ccc(Cn3c(CC(C)(C)C(=O)O)c(SC(C)(C)C)c4cc(OCc5ccc(C)cn5)ccc43)cc2)cn1", "note": "(0.833333 µM)", "morphology score": 0.228}
{"smiles": "C/C(O)=C(\\C#N)C(=O)Nc1ccc(C(F)(F)F)cc1", "note": "[teriflunomide] (10 µM)", "morphology score": 0.0341}
{"smiles": "CC(C)(O)c1ccccc1CC[C@@H](SCC1(CC(=O)O)CC1)c1cccc(/C=C/c2ccc3ccc(Cl)cc3n2)c1", "note": "[montelukast] (10 µM)", "morphology score": 0.169}
{"smiles": "O=C1CC2(CCCC2)CC(=O)N1CCCCNC[C@H]1COc2ccccc2O1", "note": "(racemic) (10 µM)", "morphology score": -0.0862}
{"smiles": "CCCCCCCCCCCCCCCCCC(=O)OCC(O)CO", "note": "(configuration not stated) [monostearin] (10 µM)", "morphology score": -0.0152}
{"smiles": "NC(=O)c1ccc(-c2nc(-c3ccccn3)c(-c3ccc4c(c3)OCO4)[nH]2)cc1", "note": "(10 µM)", "morphology score": -0.124}
